Where “and” joins values, the source holds several entries; their conditions need not be identical. Identical values can stand only once. Records with an inconclusive call do not appear. Calls of active or inactive are those of the source. Rule for the calls: active = hit-call score of the fitted dose curve at least 0.9, where 1 is the maximum; inconclusive = response in the unintended direction; inactive = score below 0.9. *1 amine or outer side, *2 acyl side, *3 side chain or, on linkers, in order; H or OH if unused. Where a SMILES comes first, the peptide text is derived from it. Bridges are numbered along the chain shown (N, C = ends). Roman numbers before positions name the chains, in order. [ ]: non-standard residue; d: D form. Actinocin(9to1) = Cc1c2oc3c(C)ccc(C(=O)[*:1])c3nc-2c(C(=O)[*:2])c(N)c1=O; NMeV = CN[C@H](C(=O)O)C(C)C; Sar = CNCC(=O)O

Sequence of Cellular tumor antigen p53 (Homo sapiens) (P04637 whole entry, looked up): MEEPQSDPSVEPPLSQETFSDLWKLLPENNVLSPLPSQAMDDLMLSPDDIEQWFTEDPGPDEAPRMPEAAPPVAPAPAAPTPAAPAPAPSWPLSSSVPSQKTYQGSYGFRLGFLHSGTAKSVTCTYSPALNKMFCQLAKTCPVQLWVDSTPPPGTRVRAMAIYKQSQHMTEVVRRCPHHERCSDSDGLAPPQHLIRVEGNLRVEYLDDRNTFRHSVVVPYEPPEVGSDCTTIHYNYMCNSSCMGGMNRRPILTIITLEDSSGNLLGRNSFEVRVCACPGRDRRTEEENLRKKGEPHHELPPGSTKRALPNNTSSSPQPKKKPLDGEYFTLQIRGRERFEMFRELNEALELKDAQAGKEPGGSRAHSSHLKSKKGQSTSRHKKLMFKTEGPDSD

For this experiment, the target named is Cellular tumor antigen p53 (Homo sapiens) (UniProt P04637). The experiment can be described thus: TOX21_p53_BLA_p3_ratio: Tox21 HCT-116 p53 Agonism Beta-lactamase Assay, Ratio, Phase 3 (AID 2283596). In a few lines:
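HCT116 p53-bla cells (4000/well) given compound in DMSO (217-fold dilution) after 5 h, incubated 16 h at 37C. CCF4-AM substrate 2 h at room temperature; 460/530 nm emission ratio, gain fitted against DMSO.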
`CC1C(=O)CC2C3(C)CCC2(C(C)C(=O)O)C(=O)C13` (stereo not given): the outcome was inactive.

As to `O=S(=O)(O)CCCS(=O)(=O)O`, the outcome was inactive.

For the compound `CC[C@H](C)C(=O)O[C@H]1CCC=C2C=C[C@H](C)[C@H](CC[C@@H]3C[C@@H](O)CC(=O)O3)[C@H]21`, the result was inactive.

Turning to `O=C(O)P(=O)(O)O`, the outcome was inactive.

Regarding `N[C@@H](Cc1cc(I)c(O)c(I)c1)C(=O)O`, the outcome was inactive.

For the compound `NC(Cc1ccc(F)cc1)C(=O)O` (stereo not given), the outcome was inactive.

Regarding `Cc1cc(C2CCCCC2)n(O)c(=O)c1`, the outcome was inactive.

As for `C[C@@H]1C[C@H]2[C@@H]3C[C@H](F)C4=CC(=O)C=C[C@]4(C)[C@@]3(Cl)[C@@H](O)C[C@]2(C)[C@H]1C(=O)COC(=O)C(C)(C)C`, the result was inactive.

With `CC(=O)[C@]1(O)Cc2c(O)c3c(c(O)c2[C@@H](O[C@H]2C[C@H](N)[C@H](O)[C@H](C)O2)C1)C(=O)c1c(O)cccc1C3=O`, the AC50 is 222 nM (active) and 212 nM (active).

As to `CN1C[C@@H]2C[C@H]1CN2c1cc2c(cc1F)c(=O)c(C(=O)O)cn2C1CC1`, the outcome was inactive.

Regarding `CCOC(=O)c1c(N)sc2c1CCN(Cc1ccccc1)C2`, the result was inactive.

`CC(C)NCC(O)c1ccc2ccccc2c1` (stereo not given): the result was inactive.

On to `Nc1ccn(C2CO[C@H](CO)O2)c(=O)n1` (stereo not given in full), for which the AC50 is 5.96e-05 µM (active).

Consider `c1ccc(-n2cnnn2)cc1`, for which the result was inactive.

On to `C[C@@H]1C[C@H]2[C@@H]3CCC4=CC(=O)C=C[C@]4(C)[C@@]3(F)[C@@H](O)C[C@]2(C)[C@@]1(O)C(=O)CO`, for which the outcome was inactive.

On to `O=C(O)c1cc(=O)c2c(OCC(O)COc3cccc4oc(C(=O)O)cc(=O)c34)cccc2o1`, for which the result was inactive.

In the case of `CC(C)=C1CC[C@@H](C)CC1=O`, the result was inactive.

Take `CCCCCCCCCCC[C@@H](C[C@@H]1OC(=O)[C@H]1CCCCCC)OC(=O)[C@H](CC(C)C)NC=O`: the result was inactive.

With `O=S(O)CO`, the outcome was inactive.

As for `Oc1ccc(OCc2ccccc2)cc1`, the AC50 is 25.7 µM (active) and 10.9 µM (active).

For the compound `CC(C)(C)NC[C@H](O)COc1nsnc1N1CCOCC1`, the outcome was inactive.

On to `c1ccc([C@H]2CN3CCSC3=N2)cc1`, for which the result was inactive.

`C=C(C)C(=O)OCCCC`: the result was inactive.

In the case of `CO[C@@H]1[C@@H](OC)[C@H](C)[C@@](O)(CC(=O)O)O[C@H]1[C@H](C)[C@H]1O[C@@]2(CC[C@@](C)([C@H]3CC[C@@](C)([C@@H]4O[C@@H]([C@H]5O[C@](C)(O)[C@H](C)C[C@@H]5C)C[C@@H]4OC4C[C@H](OC)[C@@H](OC)[C@H](C)O4)O3)O2)C[C@H](O)[C@H]1C` (stereo not given in full), the result was inactive.

For the compound `CO[C@H](C(=O)[C@@H](O)[C@@H](C)O)C1Cc2cc3cc(O[C@H]4C[C@@H](O[C@H]5C[C@@H](O)[C@H](O)[C@@H](C)O5)[C@@H](O)[C@@H](C)O4)c(C)c(O)c3c(O)c2C(=O)[C@H]1O[C@H]1C[C@@H](O[C@H]2C[C@@H](O[C@H]3C[C@](C)(O)[C@H](O)[C@@H](C)O3)[C@H](O)[C@@H](C)O2)[C@H](O)[C@@H](C)O1` (stereo not given in full), the AC50 is 24.2 nM (active) and 37.6 nM (active).

As to `Nc1ccccc1O`, the AC50 was 39.2 µM (active).

Take `CCCCCCCCCCCCCCC[C@H](O)[C@@H](N)CO`: the outcome was inactive.

With `[Cl-].[Cl-].[NH2-].[NH2-].[Pt+4]`, the outcome was inactive.

Take `CC(=O)O[Si](C)(OC(C)=O)OC(C)=O`: the outcome was inactive.

Regarding `O=C(O)CCCc1ccccc1`, the outcome was inactive.

As for `CC(CO)Oc1ccccc1` (stereo not given), the outcome was inactive.

As to `Nc1ncnc2c1ncn2[C@@H]1O[C@H](COP(=O)(O)OP(=O)(O)OP(=O)(O)O)[C@@H](O)[C@H]1O`, the outcome was inactive.

With `CCCCCCCCCCCl`, the outcome was inactive.

In the case of `CCOC(=O)COc1ccc(C)cc1`, the result was inactive.

For `CCO[Si](CC(C)C)(OCC)OCC`, the outcome was inactive.

Consider `COc1ccccc1C=CC=O`, for which the result was inactive.

In the case of `CCCCCCCCS`, the outcome was inactive.

In the case of `Cc1c2oc3c(C)ccc(C(=O)N[C@@H]4C(=O)N[C@H](C(C)C)C(=O)N5CCC[C@H]5C(=O)N(C)CC(=O)N(C)[C@@H](C(C)C)C(=O)O[C@@H]4C)c3nc-2c(C(=O)N[C@@H]2C(=O)N[C@H](C(C)C)C(=O)N3CCC[C@H]3C(=O)N(C)CC(=O)N(C)[C@@H](C(C)C)C(=O)O[C@@H]2C)c(N)c1=O` (I: T[dV]P[Sar][NMeV] / II: T[dV]P[Sar][NMeV]; ester I:1-I:C, II:1-II:C; linker I:N-II:N via Actinocin(9to1)), the AC50 is 0.165 nM (active) and 4.24 nM (active).

In the case of `Nc1c2c(nc3ccccc13)CCCC2`, the result was inactive.

Consider `CN1C(=O)CN2CCc3ccccc3C2c2cc(Cl)ccc21` (stereo not given), for which the AC50 is 39.8 µM (active).

Usually AC50 stands for the midpoint of the concentration-response curve, whichever way the signal moves.

The values above are taken from PubChem BioAssay (EPA / NIEHS).
